According to publication PMC5540273 (PLoS ONE, 2017):
“And” between values parts separate entries of the source, which are not always exact repeats. Equal entries are not always repeated. Where two headings read alike, the source gives them in different places.

How the values were obtained:
Settings in all cases: concentration: 1 μM, replicates: in singlicate, n = 1
GRK4 = system: GRK4
GRK7 = system: GRK7
GSK3A = system: GSK3A
GSK3B = system: GSK3B
HASPIN = system: T1, HASPIN
T1 construct: gene GSG2

HCK = system: HCK
HIPK1 = system: HIPK1
HIPK2 = system: HIPK2
HIPK3 = system: HIPK3
HIPK4 = system: HIPK4
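Further: KINOMEscan kinase panel screen.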

O=c1cc(N2CCOCC2)nc2n(Cc3cccc(Cl)c3Cl)c(C3CC3)nn12 [GSK2358994]
%Inh (GRK4): 0%
%Inh (GRK7): 0%
%Inh (GSK3A): 4%
%Inh (GSK3B): 0%
%Inh (HASPIN): 0%
%Inh (HCK): 0%
%Inh (HIPK1): 16%
%Inh (HIPK2): 0%
%Inh (HIPK3): 16%
%Inh (HIPK4): 0%

Cc1nnc(-c2ccc(C)c(-c3ccc(C(=O)Nc4ccc(NS(C)(=O)=O)cc4)cc3)c2)o1 [GW702865]
%Inh (GRK4): 0%
%Inh (GRK7): 0%
%Inh (GSK3A): 5%
%Inh (GSK3B): 0%
%Inh (HASPIN): 46%
%Inh (HCK): 0%
%Inh (HIPK1): 0%
%Inh (HIPK2): 0%
%Inh (HIPK3): 12%
%Inh (HIPK4): 0%

COCCNC(=O)c1ccc(-c2cc(C(=O)NC3CC3)cc(F)c2C)cc1 [GW868318]
%Inh (GRK4): 7%
%Inh (GRK7): 28%
%Inh (GSK3A): 0%
%Inh (GSK3B): 42%
%Inh (HASPIN): 0%
%Inh (HCK): 24%
%Inh (HIPK1): 23%
%Inh (HIPK2): 15%
%Inh (HIPK3): 35%
%Inh (HIPK4): 17%

O=C(Nc1cccc(-c2nn3ncccc3c2-c2ccnc(Nc3cccc(C(F)(F)F)c3)n2)c1)c1c(F)cccc1F [GSK299495]
%Inh (GRK4): 2%
%Inh (GRK7): 0%
%Inh (GSK3A): 0%
%Inh (GSK3B): 18%
%Inh (HASPIN): 2%
%Inh (HCK): 98.1%
%Inh (HIPK1): 0%
%Inh (HIPK2): 0%
%Inh (HIPK3): 1%
%Inh (HIPK4): 0%

c1ccc(-c2n[nH]cc2-c2ccnc3ccccc23)nc1 [GW271431]
%Inh (GRK4): 0%
%Inh (GRK7): 23%
%Inh (GSK3A): 15%
%Inh (GSK3B): 17%
%Inh (HASPIN): 10%
%Inh (HCK): 0%
%Inh (HIPK1): 15%
%Inh (HIPK2): 0%
%Inh (HIPK3): 26%
%Inh (HIPK4): 0%

Fc1ccc(-c2nn3c(OCC(F)(F)F)cccc3c2-c2ccncc2)cc1 [GW514784]
%Inh (GRK4): 0%
%Inh (GRK7): 0%
%Inh (GSK3A): 10%
%Inh (GSK3B): 0%
%Inh (HASPIN): 67%
%Inh (HCK): 0%
%Inh (HIPK1): 0%
%Inh (HIPK2): 0%
%Inh (HIPK3): 5%
%Inh (HIPK4): 0%

CC(C)Oc1ccc2c(-c3ccnc(Nc4ccc(N5CCN(C)CC5)cc4)n3)cnn2n1 [GW696155]
%Inh (GRK4): 84%
%Inh (GRK7): 0%
%Inh (GSK3A): 0%
%Inh (GSK3B): 6%
%Inh (HASPIN): 70%
%Inh (HCK): 0%
%Inh (HIPK1): 97.2%
%Inh (HIPK2): 98.7%
%Inh (HIPK3): 98.5%
%Inh (HIPK4): 83%

COc1ccc(Nc2nccc(N3CCC(NC(=O)Nc4cc(C)ccc4C)C3)n2)cc1 (stereo not shown) [GSK1379741]
%Inh (GRK4): 0%
%Inh (GRK7): 0%
%Inh (GSK3A): 0%
%Inh (GSK3B): 18%
%Inh (HASPIN): 0%
%Inh (HCK): 0%
%Inh (HIPK1): 0%
%Inh (HIPK2): 0%
%Inh (HIPK3): 16%
%Inh (HIPK4): 0%

CCCCCc1nc2c(N)ncnc2n1CCCCC [SKF-97255]
%Inh (GRK4): 21%
%Inh (GRK7): 0%
%Inh (GSK3A): 0%
%Inh (GSK3B): 34%
%Inh (HASPIN): 2%
%Inh (HCK): 26%
%Inh (HIPK1): 43%
%Inh (HIPK2): 0%
%Inh (HIPK3): 13%
%Inh (HIPK4): 1%

O=C1Cc2cc(Nc3nc(NCc4cccc(S(=O)(=O)C(F)(F)F)c4)ncc3C(F)(F)F)ccc2N1
%Inh (GRK4): 8%
%Inh (GRK7): 0%
%Inh (GSK3A): 47%
%Inh (GSK3B): 0%
%Inh (HASPIN): 8%
%Inh (HCK): 21%
%Inh (HIPK1): 0%
%Inh (HIPK2): 7%
%Inh (HIPK3): 0%
%Inh (HIPK4): 0%

Fc1ccc(-c2ncn(CCCN3CCOCC3)c2-c2ccccn2)cc1 [SB-211742]
%Inh (GRK4): 0%
%Inh (GRK7): 0%
%Inh (GSK3A): 0%
%Inh (GSK3B): 0%
%Inh (HASPIN): 0%
%Inh (HCK): 6%
%Inh (HIPK1): 38%
%Inh (HIPK2): 0%
%Inh (HIPK3): 0%
%Inh (HIPK4): 26%

COc1cc2c(cc1OC[C@@H](O)CO)ncc1c3ccc(C#N)cc3[nH]c21
%Inh (GRK4): 73%
%Inh (GRK7): 5%
%Inh (GSK3A): 0%
%Inh (GSK3B): 0%
%Inh (HASPIN): 91.2%
%Inh (HCK): 4%
%Inh (HIPK1): 94.4%
%Inh (HIPK2): 98%
%Inh (HIPK3): 94.2%
%Inh (HIPK4): 47%

Cl.Cl.Cl.Fc1ccc(-c2ncn(C3CCNCC3)c2-c2ccnc(Nc3ccccc3)n2)cc1 [SB-238039]
%Inh (GRK4; 1 µM): 8% and 46%
%Inh (GRK7; 1 µM): 0% and 37%
%Inh (GSK3A; 1 µM): 57% and 10%
%Inh (GSK3B; 1 µM): 47% and 17%
%Inh (HASPIN; 1 µM): 58% and 0%
%Inh (HCK; 1 µM): 65% and 34%
%Inh (HIPK1; 1 µM): 29% and 64%
%Inh (HIPK2; 1 µM): 31% and 30%
%Inh (HIPK3; 1 µM): 8% and 0%
%Inh (HIPK4; 1 µM): 17% and 0%

O=C(NCCNc1ccnc(Nc2ccc(F)cc2)n1)c1cc2ccccc2s1 [GSK1379874]
%Inh (GRK4): 0%
%Inh (GRK7): 0%
%Inh (GSK3A): 0%
%Inh (GSK3B): 6%
%Inh (HASPIN): 19%
%Inh (HCK): 0%
%Inh (HIPK1): 0%
%Inh (HIPK2): 0%
%Inh (HIPK3): 0%
%Inh (HIPK4): 0%

O=C(c1ccc(-c2cc(-c3c[nH]nc3-c3ccccn3)ccn2)cc1)N1CCOCC1 [GW812171]
%Inh (GRK4): 14%
%Inh (GRK7): 0%
%Inh (GSK3A): 8%
%Inh (GSK3B): 7%
%Inh (HASPIN): 0%
%Inh (HCK): 36%
%Inh (HIPK1): 36%
%Inh (HIPK2): 0%
%Inh (HIPK3): 6%
%Inh (HIPK4): 7%

NCC(NC(=O)c1cc(-c2cn[nH]c2)c(-c2ccnc3[nH]ccc23)s1)c1ccccc1.O=C(O)C(F)(F)F.O=C(O)C(F)(F)F (stereo not shown) [GSK1325775]
%Inh (GRK4): 64%
%Inh (GRK7): 51%
%Inh (GSK3A): 38%
%Inh (GSK3B): 48%
%Inh (HASPIN): 84%
%Inh (HCK): 0%
%Inh (HIPK1): 88%
%Inh (HIPK2): 96.7%
%Inh (HIPK3): 98.4%
%Inh (HIPK4): 94.8%
